The results in this text go back to PubChem BioAssay (NCATS).

Structures are written as SMILES. Records with an inconclusive call do not appear. Unmarked numbers belong to inactive results. Calls of active or inactive are those of the source. Calls come from the whole dose curve; as a rule, active = well fitted inhibition curve with a large enough effect; inconclusive = small, poorly fitted or top-dose-only effect; inactive = flat fitted curve, though single readings scatter.

Common to all, as to assay: Cytotoxic Profiling of Annotated Libraries Using Quantitative High-Throughput Screening (AID 1296008); note: nearly all actives have a fitted effect of over 60% in size
Conditions in all cases: Five cell lines viability, CellTiter-Glo ATP luminescence, 48-72 h; max response: active compounds read low
(ATP-based viability assays read luminescence as a measure of living cells.)

The subject of one assay is CRL-7250. An outline of the steps: (§1)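 Compounds were pin-transferred onto cells and incubated 48 or 72 hr at 37 degree Celsius, 95% humidity. CellTiter-Glo was added, plates sat 10 min at room temperature, then ATP-coupled luminescence was imaged as the viability read-out.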
In another assay the test system is HEK293. An outline of the steps:
as §1

Another assay concerns HaCat. In outline: as §1
Another assay has as its system KB-3-1. An outline of the steps:
as §1

The subject of another assay is NIH3T3. In outline:
as §1
% is set by controls: 0 for no effect and ±100 for the full control effect; potency is the fitted concentration of half-maximal effect.

For `C=C(C)C1CCC2(C(=O)O)CCC3(C(=O)O)C(CCC4C5(C)CCC(O)C(C)(C(=O)O)C5CCC43C)C12` (stereo not given), the outcome in the assay with CRL-7250 was inactive. Further, the max response in the assay with HEK293 was 3.45%; in the assay with HaCat, 3.2%; in the assay with KB-3-1 it was -7.04%; with NIH3T3, 1.18%.

On to `CC(C)=CCC/C(C)=C/CCC1(C)Oc2c(c(O)cc3c2CN(C(CCC(=O)O)C(=O)O)C3=O)CC1O` (stereo not given), for which the max response was -8.75% with CRL-7250, -4.48% with HEK293, -10.3% in the assay with HaCat and -11% in the assay with NIH3T3. Also, the outcome in the assay with KB-3-1 was inactive.

As to `O=C(/C=C/c1ccc(O)cc1)N[C@@H](Cc1ccc(O)cc1)C(=O)O`, the max response in the assay with CRL-7250 was -6.91%; in the assay on HEK293, -7.32%; in the assay with HaCat it was 1.92%; with KB-3-1 it was -2.01%; in the assay on NIH3T3 it was 1.16%.

`Cc1cccc(Oc2cnc(=O)[nH]c2)c1`: the call with CRL-7250 was inactive. Moreover, the max response in the assay with HEK293 is 2.27%; with HaCat, -9.89%; in the assay with KB-3-1, 3.8%; in the assay with NIH3T3, -28.2%.

As to `CC1CCC2(C=O)C(CO)=CCCC2C1(C)CC(=O)O` (stereo not given), the max response in the assay with CRL-7250 was 1.72%; in the assay with HEK293 it was -8.27%; in the assay with HaCat, -1.16%; in the assay with KB-3-1, 2.85%; with NIH3T3, -21.3%.

In the case of `O=C1Nc2ccccc2C(O)(c2ccccc2)C1O` (stereo not given), the max response was 0.0908% in the assay with CRL-7250; -7.58% in the assay with HEK293; -18.6% in the assay with HaCat; 2.02% in the assay with KB-3-1; -2.57% in the assay with NIH3T3.

Regarding `C=C1CCCC2(C)CC3(OC)OC(=O)C(C)=C3CC12` (stereo not given), the max response in the assay on CRL-7250 was 2.37%; in the assay on HEK293 it was 3.93%; in the assay on HaCat, 2.5%; with KB-3-1 it was -2.16%; in the assay with NIH3T3, -10.6%.

On to `CC1(c2nc3c(C(N)=O)cccc3[nH]2)CCCN1` (stereo not given), for which the max response with CRL-7250 was -7.72%; with HEK293, -22.9%; with HaCat it was -9.07%; in the assay with NIH3T3, -5.13%. In the assay on KB-3-1, the compound was classed as inactive.

Consider `COCCOc1ccc(N2CCN(CCn3ncc4c3nc(N)n3nc(-c5ccco5)nc43)CC2)cc1`, for which the call in the assay with CRL-7250 was inactive. Besides, the max response was -9.01% in the assay on HEK293, 2.38% with HaCat, -29.2% in the assay with KB-3-1 and 0.99% with NIH3T3.

Consider `CC1(C)CC[C@]2(C(=O)O[C@@H]3O[C@H](CO)[C@@H](O)[C@H](O)[C@H]3O)CC[C@]3(C)C(=CCC4[C@@]5(C)CC[C@H](O[C@@H]6O[C@H](C(=O)O)[C@@H](O)[C@H](O)[C@H]6O)[C@@](C)(CO)C5CC[C@]43C)C2C1` (stereo not given in full), for which the max response in the assay on CRL-7250 is 1.86%; with HEK293, -6.82%; in the assay on KB-3-1, -0.849%; with NIH3T3, -2.22%. Further, the outcome in the assay on HaCat was inactive.

With `CC(=O)OC1C(c2ccccc2)CCC(c2ccccc2)C1OC(C)=O` (stereo not given), the max response in the assay with CRL-7250 was 2.93%; in the assay with HEK293, -10.8%; in the assay with HaCat, 3.27%; in the assay with KB-3-1, 7.87%; with NIH3T3, 0.126%.

`C[C@@H]1O[C@@H](O[C@@H]2CO[C@@H](O[C@H]3CC[C@@]4(C)C(CC[C@]5(C)C4CC=C4[C@@H]6CC(C)(C)CC[C@]6(C(=O)O[C@@H]6O[C@H](CO)[C@@H](O)[C@H](O)[C@H]6O)CC[C@]45C)[C@]3(C)CO)[C@H](O)[C@H]2O[C@@H]2O[C@H](CO)[C@@H](O)[C@H](O)[C@H]2O)[C@H](O)[C@H](O)[C@H]1O` (stereo not given in full): the max response in the assay on CRL-7250 is -2.09%; with HEK293, 1.34%; in the assay on HaCat, -0.513%; in the assay with NIH3T3, 2.94%. Further, the result in the assay on KB-3-1 was inactive.

As to `CC1=CC(=O)CC(C)(C)C1/C=C/C(C)O[C@@H]1O[C@H](CO)[C@@H](O)[C@H](O)[C@H]1O[C@@H]1OC[C@](O)(CO)[C@H]1O` (stereo not given in full), the max response in the assay on CRL-7250 is -0.149%; in the assay with HEK293, 1.02%; in the assay with HaCat, 4.57%; with KB-3-1, 2.75%; with NIH3T3, 3.26%.

On to `C/C(=C\CCC1(C)C2CCC(C2)C1(C)O)C(=O)O` (stereo not given), for which the result in the assay on CRL-7250 and in the assay on KB-3-1 was inactive. For the same compound, the max response in the assay on HEK293 was -6.56%; in the assay on HaCat it was 0.481%; with NIH3T3, 3.29%.

Regarding `C[C@@]12C[C@]3(O)O[C@H](O1)[C@]1(COC(=O)c4ccccc4)[C@H]3C[C@@]12O[C@@H]1O[C@H](CO)[C@@H](O)[C@H](O)[C@H]1O`, the max response with CRL-7250 was 0.654%; in the assay on HEK293, 0.308%; in the assay with HaCat, -7.15%; with KB-3-1, 8.38%; with NIH3T3, 3.01%.

`C=C1C(=O)OC2CC3(C)C(CC12)C(C)=CC(O)C3OC(C)=O` (stereo not given): the max response in the assay on CRL-7250 is -3.42%; in the assay on HEK293, -3.84%; with HaCat, 3.89%; in the assay on NIH3T3, -1.8%. Further, the compound was called inactive in the assay on KB-3-1.

In the case of `CC1C(=O)OCC2=CCN3CCC(OC(=O)C(C)(O)C1(C)O)C23` (stereo not given), the call in the assay on CRL-7250 and in the assay with KB-3-1 was inactive. The max response was -9.35% with HEK293, -22.6% in the assay on HaCat and -32% with NIH3T3.

Take `COC(C(=O)N1Cc2[nH]nc(NC(=O)c3ccc(N4CCN(C)CC4)cc3)c2C1)c1ccccc1` (stereo not given): the Potency is 1.84 µM (active) with CRL-7250; 1.64 µM (active) in the assay on HEK293; 5.8 µM (active) in the assay with HaCat; 8.2 µM (active) in the assay with KB-3-1; 4.11 µM (active) in the assay with NIH3T3.

For the compound `CC1COC(Nc2ccc3ncnc(Nc4ccc(OCc5nccs5)c(Cl)c4)c3c2)=N1` (stereo not given), the Potency in the assay on CRL-7250 is 9.2 µM (active); in the assay on HEK293 it was 11.6 µM (active); with HaCat, 1.84 µM (active). The max response is -8.52% with KB-3-1 and 3.7% in the assay on NIH3T3.
